# Source: PubChem BioAssay
# Rows were chosen to be rich in hits. Some 4% of all compounds tested hit in one or more screens of this group.
# TROY signal inh: inhibitors of TROY-driven NF-kB signaling, primary screen, Q293 LMP1-TROYcd cells, NF-kB luciferase, uHTS. Q293 LMP1-TROYcd NF-kB luciferase reporter, 4 h. inhibition, % at 10 µM. actives 0.98% (n = 360,000);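 active = compounds whose plate-normalised and pattern-corrected inhibition of the luciferase reporter signal at the single screening dose is 50% or more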
# HIF-2a block: HIF-2a reporter inhibitors, primary screen, luminescence, 786-0 RCC cells; actives 0.72% (n = 360,000); 786-0 RCC cells HIF-2a reporter, luciferase luminescence, overnight; inhibition, % at 18.8 µM; AID 624352, 2012;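 active = inhibition of the luminescence signal of 40% or more relative to plate controls, in a single-dose primary screen at 18.75 µM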
# TWEAK-Fn14 inh: inhibitors of TWEAK-Fn14 signaling, primary screen, luciferase reporter cells, uHTS. TWEAK-stimulated Fn14 reporter cells, luciferase luminescence, 8 h. inhibition, % at 10 µM. actives 2% (n = 360,000). AID 1159606, 2016; in the data active = inhibition above about 50%
# EBV LMP1 NFkB: EBV LMP1-driven NF-kappaB luciferase reporter inhibitors, primary screen, cell-based, luminescence, single point. AID 504558, 2011. actives 0.69% (n = 350,000). LMP1-induced NF-kappaB luciferase reporter cells. inhibition, % at 12.5 µM; in the data active = inhibition above about 41%;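 note: 0% = neutral control wells and 100% = reference inhibitor control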
# Peg3 prom inh-1: Peg3 promoter-driven luciferase inhibitors, primary screen, cell-based, HeLa, luciferase luminescence; HeLa PEG-Prom luciferase reporter, overnight; inhibition, % at 20 µM; actives 1.7% (n = 360,000); AID 588405, 2011;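 active = inhibition of at least 50% at 20 µM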
# TRPM1 prom inh: inhibitors of MITF-dependent TRPM1 promoter reporter, primary screen, cell-based, SK-MEL-5, single point, luciferase | actives 0.83% (n = 330,000) | SK-MEL-5 TRPM1 promoter luciferase, 24 h | AID 488899, 2010 | inhibition, % at 12.5 µM;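 active = mean inhibition across replicates of 60% or more, whatever share of single replicates reaches that level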
# Peg3 prom inh-2: Peg3 promoter reporter inhibitors, retest, confirmation, cell-based, HeLa, luciferase reporter, single concentration. inhibition, % at 20 µM. HeLa PEG-Prom luciferase reporter, luminescence, overnight. shares compounds with Peg3 prom inh-1. actives 84% (n = 1,300);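 active = at 20 µM dose, 40% or more inhibition averaged across four replicates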
# Starred values were filed as active, the others as inactive; . = no result shown.
SMILES,TROY signal inh,HIF-2a block,TWEAK-Fn14 inh,EBV LMP1 NFkB,Peg3 prom inh-1,TRPM1 prom inh,Peg3 prom inh-2
CCN(C(=O)CC(C)C)c1nnc(Cn2nnc3ccccc32)s1,9,-11,13,14,3,15,.
CCN(CC)CCN(C(=O)c1cc2c(ccc3ccccc32)oc1=O)c1nc2cc3c(cc2s1)OCCO3,14,-19,-6,-17,96*,75*,-11
COCCn1c(C)cc(C(=O)COC(=O)c2cccc(O)c2)c1C,86*,38,96*,82*,75*,43,68*
O=C(O)c1cccc(COc2ccc(CO)cc2Cl)c1,-26,89*,71*,91*,100*,105*,88*
CCOC(=O)c1c(NC(=O)CSc2nnnn2-c2ccccc2OCC)sc2c1CC(C)(C)NC2(C)C,9,2,0,2,79*,15,86*
NCCc1c(-c2ccccc2)n(-c2ccccc2)c2ccccc12,-14,7,-22,-12,107*,44,99*
COC(=O)c1c(C)[nH]c(C(C)=O)c1C,-22,-1,14,0,3,4,.
C[C@@H]1[C@H]2[C@@H]3CC[C@@H](C3)[C@H]2CN[C@H]1c1cn(Cc2ccccc2)c2ccccc12,12,-7,18,11,71*,0,54*
O=C1C=CC(=O)N1c1ccc(-c2nc3ccccc3o2)cc1,-8,-96,20,-2,108*,.,97*
CCOc1ccc(NC(=O)Nc2cccc(C(=O)O)c2)cc1,-53,88*,23,81*,85*,94*,75*
O=C(Nc1ccc(F)cc1)c1ccc2c(=O)n3c(nc2c1)CCCCC3,-43,-266,-17,-27,-251,-74,.
Cn1c(C(=O)O)c(CC(=O)N2CCC(Cc3ccccc3)CC2)c2ccccc21,5,11,-13,-3,-17,-7,.
COc1ccc(NC(=O)N(C)C[C@@H]2OCc3cn(nn3)CCCC(=O)N([C@H](C)CO)C[C@H]2C)cc1,1,5,-7,-3,-5,.,.
COCOCCn1cc(CN2CCS(=O)(=O)N(Cc3ccc(-c4ccc(Cl)c(Cl)c4)cc3)C(C(C)C)C2=O)nn1 (stereo not drawn),29,-50,35,-2,61*,.,46*
CCN(CC(=O)NCC(=O)Nc1ccc(Br)cc1C)Cc1ccccc1,32,14,-3,4,14,4,.
COc1ccccc1NC(=O)c1cc(-c2cc(OC)c(OC)c(OC)c2)nc2ccccc12,14,-3,19,14,54*,11,74*
CCCCCCCn1c(=N)n(CC(O)c2ccco2)c2ccccc21 (stereo not drawn),17,0,41,-5,80*,29,91*
O=C(Nc1nnc(-c2ccccc2)s1)c1cccc(S(=O)(=O)N2CCOCC2)c1,-33,-21,-1,-25,-4,-5,.
Cc1cnc(NC(=O)c2ccc(OCC3CCCO3)cc2)s1 (stereo not drawn),43,19,85*,47*,53*,26,11
CN(C)C=NC(=O)c1[nH]c2ccc(Cl)cc2c1-c1ccccc1,43,25,69*,-4,72*,37,81*
Cc1cc(-n2c(SCC(=O)Nc3ccc(Br)cc3)nc3n[nH]c(C)c3c2=N)ccc1Cl,-6,2,-40,-9,85*,14,40
Cc1ccc(C)c(NC(=O)C2CC3CCC2C3)c1 (stereo not drawn),-17,-65,9,6,-34,-18,.
Nc1ccc(-c2ccc(C(=O)O)s2)cn1,-46,-6,1,7,-15,-7,.
